Cycloheximide cs: Cycloheximide Counterscreen for Small Molecule Inhibitors of Shiga Toxin; max response, %; 300,000 compounds, 12% hits; cell reporter, cycloheximide protein synthesis inhibition counterscreen; AID 2314, 2010; in the data active = max response mostly above about 13%, no sharp cut-off; inactive = mostly below about 14%; note: read at 38.3 µM for the half of the compounds with a filed dose; 0% is about no effect
FMDV antiviral: High Throughput Screening for Foot and Mouth Disease Virus Antivirals | 410,000 compounds, 1.2% hits | Potency, µM (highest dose often 57.9 µM), inactives show at the highest dose activity change, negative = inhibition, hits mostly inhibitors | FMDV antiviral cell-based qHTS | AID 1159524, 2015; calls by dose curve; tested in HEK293T cells; note: read-out not given here; potency is the fitted concentration of half-maximal effect; % is set by controls: 0 for no effect and ±100 for the full control effect; nearly all actives have a fitted effect of over 45% in size
Shiga toxin inh: A qHTS for Small Molecule Inhibitors of Shiga Toxin; inhibition, % at 38.7 µM; Vero cells, Shiga toxin protein synthesis inhibition reporter; AID 2315, 2010; 290,000 compounds, 9.2% hits; in the data active = inhibition mostly above about 28%, no sharp cut-off; inactive = mostly below about 43%; note: 0% is about no effect
Sm TGR block: qHTS Assay for the Inhibitors of Schistosoma Mansoni Peroxiredoxins. Potency, µM (top dose mostly 114 µM), without a hit: at the highest dose activity change, negative = inhibition, usual class: inhibitors. 360,000 compounds, 3% hits. purified TGR, DTNB reduction, TNB absorbance 405 nm; active = well fitted inhibition curve with a large enough effect; inconclusive = small, poorly fitted or top-dose-only effect; inactive = no such curve, though single readings can be large or run the other way; note: potency is the fitted concentration of half-maximal effect; % is set by controls: 0 for no effect and ±100 for the full control effect; nearly all actives have a fitted effect of over 60% in size
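First, TGR (20 nM dispensed) and NADPH were mixed with compound. Second, a 15 min room-temperature incubation followed. Third, further NADPH and then DTNB were added to start the reaction. Finally, TNB absorbance was monitored kinetically.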
The depositor's hits bear a star; u = inconclusive; x = no result given; + = active, no number. Compounds with a hit are over-represented: about 12% of the library has one in this group of screens.

SMILES	Cycloheximide cs	FMDV antiviral	Shiga toxin inh	Sm TGR block
Cc1onc(-c2ccccc2Cl)c1C(=O)NC(=S)Nc1ccccc1C(N)=O	-2	1%	-9	-3%
CCC1NC(C(=O)O)Cc2c1[nH]c1ccccc21 (stereo not given)	x	-3%	x	40µM*
COc1ccc(-c2nc3ccccc3c(=O)o2)cc1	13*	23%	48	6%
Cc1ccc(OCc2nc(-c3ccccn3)no2)c(Br)c1	11	-51%	21	4%
COc1ccc(-c2nc(-c3cccc(C)c3)no2)cc1OC	25*	8%	60*	0%
CCOc1ccc(N/C(SC)=C(/C#N)C(N)=O)cc1	-3	14%	24	-5%
COc1cc(/C=N/Nc2ccc(Cl)cc2)ccc1OC(=O)c1cccs1	16*	16%	14	-32%
COc1ccc(Br)cc1CNC(=O)Cc1cccs1	21*	54%	6	u
CN1CCc2c(sc(NC(=O)C3CCCCC3)c2C(N)=O)C1	-1	5%	14	-1%
FC(F)(F)c1ccccc1-c1cncnc1NCCN1CCOCC1	x	8%	x	x
Cc1ccc(CC(=O)NCc2nc(-c3cccc(C)c3)no2)cc1	x	-4%	x	6%
COc1ccc(C(=O)c2ccc(OC)c(N)c2)cc1N	50*	8%	122*	4%
c1ccc(CNCCNCc2ccccc2)cc1	-4	x	-4	x
CCC(=O)NNc1ncnc2c1cnn2-c1ccccc1	12	19%	21	-5%
Nc1sc(-c2ccccc2)cc1C(=O)O	29*	x	55*	6%
CN(CCC#N)c1ccc(/C=C(\C#N)c2ccccn2)cc1	48*	-74%	+	-1%
COC(=O)c1c(N2C(=O)CC(Sc3ccccc3C(=O)O)C2=O)sc(C)c1C (stereo not given)	-7	-3%	-5	4.5µM*
COc1ccc(Oc2ncc3nc(-c4cccc(C#N)c4)c(=O)n(Cc4cccc(OC)c4)c3n2)cc1	x	-5%	x	x
O=C(CCSc1ccc(Cl)cc1)c1ccco1	-2	-12%	11	1µM*
COc1cccc(CNC(=O)c2ccc(NC(=O)N3CC(C)Sc4ccccc43)cc2)c1 (stereo not given)	x	0%	x	5%
CCN(C(=O)Cn1cc(S(=O)(=O)Cc2ccccc2Cl)c2ccccc21)c1ccccc1	x	-21%	x	-2%
O=C(N/N=C/c1ccccn1)c1ccc(NC(=O)c2ccc(F)cc2)cc1	11	-5%	25	11%
Fc1ccccc1CCNCc1cccc(Cl)c1Cl	18*	x	27	-26%
CC(=O)Nc1c(C)nn(-c2ccccc2)c1N1CCC(C(=O)Nc2ccccc2C(F)(F)F)CC1	x	0%	x	7%
CCCCc1nn2c(=O)cc(COC(=O)c3cccc(OC)c3)nc2s1	x	-24%	x	-11%
SMILES	Cycloheximide cs	FMDV antiviral	Shiga toxin inh	Sm TGR block
COc1ccc(/C=C/C(=O)Nc2nc3n(n2)C(c2ccc(F)cc2)C=C(c2ccccc2)N3)cc1 (stereo not given)	x	2%	x	-7%
Cc1nn(C)c(Sc2ccccc2N)c1[N+](=O)[O-]	29*	41%	90	x
COc1cc(/C=N/N2C(=O)c3ccccc3C2=O)ccc1O	20*	7%	0	-6%
CCOC(=O)c1cccc(NC(=O)c2cc3cc4ccc(C)cc4nc3o2)c1	x	-19%	x	3%
CCOc1ccc(-c2nnc(-c3cccs3)o2)cc1OCC	24*	0%	58*	-1%
COc1cccc(C(=O)Nc2ccc3c(c2)CCCN3C(=O)c2cccs2)c1OC	26*	-15%	49*	3%
Cc1ccc(NC(=O)CN2C(=O)CCc3cc(S(=O)(=O)N4CCOCC4)ccc32)cc1F	x	-5%	x	-1%
N#Cc1ccc(-n2c(-c3ccccc3)nnc2-c2ccccc2)cc1C#N	30*	x	37	-4%
CCCC/C(C)=N/NC(=O)Nc1ccccc1	18*	42%	41*	11%
Cc1oc2ncn(CC(C)C)c(=O)c2c1C(=O)NCCCN(C)Cc1ccccc1	x	-7%	x	11%
Cc1c(CCOC(=O)C23CC4CC(CC(C)(C4)C2)C3)sc[n+]1CC(=O)c1ccccc1	3	u	-3	-12%
COc1cccc(CNC(=O)c2ccc3c(c2)nnn3C2CCCC2)c1	x	-13%	x	6%
O=C(O)c1cccc(Nc2ccnc(Nc3cccc(C(=O)O)c3)n2)c1	29*	u	79*	-6%
CC(C)COc1ccc(C(=O)N(Cc2cccc(F)c2)C2CCS(=O)(=O)C2)cc1 (stereo not given)	x	-9%	x	9%
Cc1ccc2nc(CCl)[n+]([O-])c(-c3ccccc3)c2c1	2	28µM*	-1	4.5µM*

High-throughput results deposited in PubChem by National Center for Advancing Translational Sciences (NCATS).
